Measurements published in PubChem BioAssay AID504333 (National Center for Advancing Translational Sciences (NCATS), 2011).
The whole screen tested about 360,000 compounds, of which about 16,000 (4.4%) were called active. Entries that show only a call come without a potency. Another 9% or so got no clear call; they are omitted. This is one part of a sample in which actives are shown more often than they occur. Calls follow the shape of the dose curve; as a rule, active = well fitted inhibition curve with a large enough effect; inconclusive = small, poorly fitted or top-dose-only effect; inactive = no such curve, though single readings can be large or run the other way.

The molecules below were run against Bromodomain adjacent to zinc finger domain protein 2B (Homo sapiens) (UniProt Q9UIF8) (assay: qHTS Assay for Inhibitors of BAZ2B). Settings: AlphaScreen BAZ2B-H3K14Ac peptide displacement; series mostly up to 114 µM.
Chain of Bromodomain adjacent to zinc finger domain protein 2B (Homo sapiens) (Q9UIF8 whole entry, looked up, the tested form may be a part): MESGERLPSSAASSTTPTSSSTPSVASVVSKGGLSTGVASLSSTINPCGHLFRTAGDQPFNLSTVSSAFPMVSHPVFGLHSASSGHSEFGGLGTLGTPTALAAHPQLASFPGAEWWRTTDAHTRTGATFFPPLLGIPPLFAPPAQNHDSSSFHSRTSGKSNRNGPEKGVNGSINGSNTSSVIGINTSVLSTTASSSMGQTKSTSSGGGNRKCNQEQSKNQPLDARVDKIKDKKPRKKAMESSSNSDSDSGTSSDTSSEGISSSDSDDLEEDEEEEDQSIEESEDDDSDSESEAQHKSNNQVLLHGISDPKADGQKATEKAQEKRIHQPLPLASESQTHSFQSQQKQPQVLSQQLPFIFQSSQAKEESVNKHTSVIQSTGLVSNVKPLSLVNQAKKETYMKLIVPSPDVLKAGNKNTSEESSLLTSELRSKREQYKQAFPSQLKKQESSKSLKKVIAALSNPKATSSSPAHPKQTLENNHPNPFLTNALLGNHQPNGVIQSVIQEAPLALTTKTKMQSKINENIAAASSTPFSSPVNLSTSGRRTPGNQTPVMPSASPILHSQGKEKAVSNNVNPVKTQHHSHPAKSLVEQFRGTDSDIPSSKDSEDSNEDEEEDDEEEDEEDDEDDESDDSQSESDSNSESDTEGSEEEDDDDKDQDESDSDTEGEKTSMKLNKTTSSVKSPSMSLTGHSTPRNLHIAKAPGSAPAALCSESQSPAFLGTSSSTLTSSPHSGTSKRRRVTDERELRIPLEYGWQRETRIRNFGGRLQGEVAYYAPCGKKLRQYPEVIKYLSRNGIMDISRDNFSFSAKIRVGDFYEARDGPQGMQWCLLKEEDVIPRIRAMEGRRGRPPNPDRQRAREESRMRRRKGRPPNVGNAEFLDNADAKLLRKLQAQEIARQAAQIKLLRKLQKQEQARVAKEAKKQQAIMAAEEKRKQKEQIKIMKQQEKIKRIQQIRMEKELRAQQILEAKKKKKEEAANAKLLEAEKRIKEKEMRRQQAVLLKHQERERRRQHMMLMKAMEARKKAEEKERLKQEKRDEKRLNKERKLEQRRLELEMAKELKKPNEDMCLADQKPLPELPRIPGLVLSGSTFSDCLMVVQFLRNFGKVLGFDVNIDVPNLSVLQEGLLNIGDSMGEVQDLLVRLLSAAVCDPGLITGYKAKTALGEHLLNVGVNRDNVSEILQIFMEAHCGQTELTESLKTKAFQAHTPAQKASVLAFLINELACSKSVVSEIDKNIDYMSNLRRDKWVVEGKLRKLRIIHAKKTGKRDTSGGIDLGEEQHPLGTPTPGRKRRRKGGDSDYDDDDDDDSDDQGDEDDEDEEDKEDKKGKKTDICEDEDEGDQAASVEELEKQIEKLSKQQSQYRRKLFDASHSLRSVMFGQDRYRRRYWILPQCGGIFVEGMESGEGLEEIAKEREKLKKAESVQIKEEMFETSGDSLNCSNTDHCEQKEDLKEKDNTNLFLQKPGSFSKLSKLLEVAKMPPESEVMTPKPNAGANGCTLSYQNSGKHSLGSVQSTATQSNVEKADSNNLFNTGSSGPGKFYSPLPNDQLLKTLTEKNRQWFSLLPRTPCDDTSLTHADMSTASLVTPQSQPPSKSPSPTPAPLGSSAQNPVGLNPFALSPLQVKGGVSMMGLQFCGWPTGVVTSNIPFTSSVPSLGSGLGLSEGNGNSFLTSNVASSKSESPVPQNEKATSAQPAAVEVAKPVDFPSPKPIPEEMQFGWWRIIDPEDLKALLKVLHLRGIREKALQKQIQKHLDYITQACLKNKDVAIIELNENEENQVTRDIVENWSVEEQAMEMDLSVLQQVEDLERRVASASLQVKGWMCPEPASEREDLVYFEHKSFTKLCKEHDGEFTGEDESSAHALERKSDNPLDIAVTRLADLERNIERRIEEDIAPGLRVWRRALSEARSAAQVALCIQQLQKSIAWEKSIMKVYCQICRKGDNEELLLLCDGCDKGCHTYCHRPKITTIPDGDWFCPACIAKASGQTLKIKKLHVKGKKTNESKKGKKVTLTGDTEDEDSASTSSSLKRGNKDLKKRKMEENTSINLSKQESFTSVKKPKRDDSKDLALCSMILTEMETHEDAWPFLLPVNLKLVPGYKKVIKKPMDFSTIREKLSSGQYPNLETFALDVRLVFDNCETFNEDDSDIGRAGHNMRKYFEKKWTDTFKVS
Method in brief: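 AlphaScreen luminescence quantifies BAZ2B engagement of H3K14Ac peptide; the protein and biotinylated peptide are both at 50 nM final, buffer PBS pH 7.4 with 0.01% Tween-20, all steps at room temperature.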
Also: nearly all actives have a fitted effect of over 60% in size.
Potency is read from the fitted curve at half-maximal effect.

| SMILES | Potency |
| --- | --- |
| Cc1cccc(-n2c(N)c(C(=O)N3CCN(C)CC3)sc2=S)c1 | inactive |
| CN(C)c1ccnc2sc3c(=O)n(Cc4ccccc4)cnc3c12 | inactive |
| CC(=O)N/N=C/c1cc2c(cc1[N+](=O)[O-])OCO2 | inactive |
| Cc1nnc(N/N=C/c2ccccn2)[nH]c1=O | 39.8 µM (active) |
| CC(C)(C)OC(=O)N1CCC(c2c(C(=O)NCCc3ccsc3)cnn2-c2ccc(F)cc2F)CC1 | inactive |
| O=S(=O)(NCc1ccccn1)c1ccc(F)cc1 | inactive |
| COc1ccccc1N1CCN(C(=O)c2c(-c3c(Cl)cccc3Cl)noc2C)CC1 | inactive |
| FC(F)(F)c1cc(Nc2nc3ccccc3c3nncn23)ccc1Cl | inactive |
| CCCN1CN=C(NS(=O)(=O)c2ccc(NC(C)=O)cc2)NC1 | inactive |
| CCOc1ccc(/C=N/NC(=O)CSc2ccccn2)cc1O | inactive |
| COc1ccc(C(=O)NNc2cc(C)nc(NNC(=O)c3ccc(OC)cc3)n2)cc1 | inactive |
| CCCCOc1ccc(CNC(=O)c2ccc3c(c2)N(C)C(=O)C2CCCCN32)cc1 (configuration not stated) | inactive |
| CSc1ccc(C2C(C(=O)Nc3ccccc3)=C(C)Nc3nc4ccccc4n32)cc1 (configuration not stated) | inactive |
| Cc1nnc(N/N=C/C2CC=CCC2)[nH]c1=O (configuration not stated) | inactive |
| CCCN(CCC)C(=O)Cn1c(=O)n(-c2ccc(Cl)cc2)c(=O)c2c3c(sc21)CCCCC3 | inactive |
| CCN(CC)S(=O)(=O)c1ccc(C(=O)N=c2sc3cccc(OC)c3n2C)cc1 | inactive |
| Cc1csc(NC(=O)CN2CCCCCC2)n1 | 50.1 µM (active) |
| CC(C)(C)C(=O)OCc1nc(-c2ccc(O)c(O)c2)cs1 | 56.2 µM (active) |
| CCOC(=O)C1CCN(C(c2ccc(F)cc2)c2sc3nc(-c4ccco4)nn3c2O)CC1 (configuration not stated) | inactive |
| Cc1cc(C(=O)Nc2nnc(C3CC3)s2)c(C)s1 | inactive |
| COc1ccccc1OCCOc1ccc(/C=C2\C(=N)N3N=C(C)SC3=NC2=O)cc1 | inactive |
| COc1ccc(CCNC(=O)CCCn2c(=O)c3ccccc3n(Cc3ccc(C)cc3)c2=O)cc1OC | inactive |
| Cc1ccc(C)c(Cn2c(C(=O)O)c(CNCc3cccs3)c3ccccc32)c1 | inactive |

| SMILES | Potency |
| --- | --- |
| COc1cccc(N2CCN(C(=O)CCCCCn3c(=O)[nH]c4ccccc4c3=O)CC2)c1 | inactive |
| CCOC(=O)c1ccc(CN(Cc2ccccc2)S(=O)(=O)c2ccc(Cl)cc2)cc1 | inactive |
| O=C(Cc1ccc(Cl)cc1)NC(=S)Nc1ccccc1O | inactive |
| Cc1ccc(-c2ccc(CCC(=O)O)n2-c2ccc(C(N)=O)cc2)cc1 | inactive |
| Cc1ccc(C)c(N2CCN(S(=O)(=O)c3ccc4c(c3)C(C(C)C)C(=O)N4)CC2)c1 (configuration not stated) | inactive |
| CCOc1ccccc1N1CCN(C(=O)c2ccc3[nH]c(C)c(C)c3c2)CC1 | 44.7 µM (active) |
| CC(=O)N1C(=O)/C(=C2\SC(=S)N(NC(=O)c3ccc(O)cc3)C2=O)c2ccccc21 | 39.8 µM (active) |
| Cc1cc(/C=N/n2cnnc2)c(C)n1-c1cccc(C(=O)O)c1 | 35.5 µM (active) |
| C=CCN(CC=C)CCOc1ccccc1[N+](=O)[O-] | 39.8 µM (active) |
| c1ccc(C2c3[nH]c4ccccc4c3CCN2Cc2cccn2-c2cccnc2)nc1 (configuration not stated) | 31.6 µM (active) |
| O=C(Nc1ccc2nc(SCCOc3ccccc3)sc2c1)c1ccco1 | inactive |
| COc1ccc(-c2onc(C)c2C)cc1S(=O)(=O)NCc1cccs1 | inactive |
| O=C(N/N=C/c1ccccn1)c1cccc(NC(=O)c2ccc(Cl)cc2)c1 | inactive |
| CCOC(=O)c1c(NC(=O)c2ccc(S(=O)(=O)N3CCCC(C)C3)cc2)sc2c1CCN(C(C)C)C2 (configuration not stated) | inactive |
| Cc1cc(NC(=O)C2CCC(CNS(=O)(=O)c3ccc(Br)s3)CC2)ccc1Br (configuration not stated) | inactive |
| O=C(CN1CCN(S(=O)(=O)c2ccc(F)cc2)CC1)Nc1ccccc1F | inactive |
| COc1ccc2c(CNCCc3ccccc3C)c(C(=O)O)n(Cc3ccccc3C)c2c1 | inactive |
| O=C1/C(=C\c2ccccc2Cl)SC(=S)N1CCC(=O)N1CCCc2ccccc21 | inactive |
| CCOc1ccc(-n2c(SCC(=O)NCc3ccccc3)nc3n[nH]c(C)c3c2=N)cc1 | inactive |
| CCOc1cc(-c2nnc(SCC(=O)NC3CCCCC3)nc2-c2ccc(OC)c(OCC)c2)ccc1OC | 79.4 µM (active) |
| O=c1cc(-c2ccccc2)n2c(SCc3ccccc3)nnc2[nH]1 | inactive |
| O=C(CCc1ccccc1)Nc1nn[nH]n1 | 70.8 µM (active) |
| CCOC(=O)N1CCN(C(=O)C(C)NC(=O)c2ccco2)CC1 (configuration not stated) | inactive |

| SMILES | Potency |
| --- | --- |
| COc1cc(C(=O)NCC(c2ccc(Cl)cc2)N2CCOCC2)cc(OC)c1OC (configuration not stated) | inactive |
| NS(=O)(=O)c1cccc(NC(=O)CN2CCCc3ccccc32)c1 | inactive |
| Cc1cccc(NC(=O)Cn2cc(S(=O)(=O)Cc3ccccc3Cl)c3ccccc32)c1 | inactive |
| Cc1cccc(NC(=O)CSc2nc(-c3ccco3)cc(C(F)(F)F)n2)c1C | inactive |
| COc1ccc(CNC(=O)CSc2n[nH]c(-c3ccc(F)cc3)n2)cc1 | inactive |
| Cc1cc(C)c(NC(=O)CN2C(=O)c3cccnc3Oc3ccc(Cl)cc32)c(C)c1 | inactive |
| Cc1cc(C)nc(N/N=C/c2c(C)oc3ccccc23)n1 | inactive |
| CC(=O)Nc1ccc(/C=C/C(=O)c2ccccc2)cc1 | inactive |
| CC1CCC(NC(=O)CNC(=O)c2ccc3ccccc3c2)CC1 (configuration not stated) | inactive |
| Oc1c(CN2CCN(c3ccc(F)cc3)CC2)cc(Cl)c2cccnc12 | 22.4 µM (active) |
| COc1ccc(-c2cccc(NS(=O)(=O)c3cc(C)c(OC)c(C)c3C)c2)nn1 | inactive |
| COc1ccc(OC)c2sc(N3CCN(C(=O)C4COc5ccccc5O4)CC3)nc12 (configuration not stated) | inactive |
| CCc1ccc(-n2nnc(-c3nc(-c4ccccc4)no3)c2C)cc1 | inactive |
| COC(=O)COc1ccc2c(c1C)O/C(=C\c1ccco1)C2=O | 50.1 µM (active) |
| Cc1ccc(/C=C2/SC(=S)N(CCC(=O)NCCCN3CCOCC3)C2=O)cc1 | inactive |
| CCOc1cc(CN2CCN(C(=O)CC(C)C)CC2)ccc1OC | inactive |
| COc1ccc(NCCc2ccccn2)cc1 | 56.2 µM (active) |
| Cc1c(NC(=O)C(C)(C)C)cccc1-c1nc2ccccc2s1 | inactive |
| COc1ccc(S(=O)(=O)NCC(c2ccc(N(C)C)cc2)N2CCc3ccccc32)cc1OC (configuration not stated) | 11.2 µM (active) |
| Cc1oc2ncnc(N3CCOCC3)c2c1C(=O)NCCc1ccccc1 | inactive |
| COc1ccc(C(=O)/C=C/c2cccnc2)c(OC)c1 | inactive |
